Laboratory results reported in the supplement of paper PMC11732987, “Enantioselective OTUD7B fragment discovery through chemoproteomics screening and high-throughput optimisation” (Communications Chemistry, 2025).

Assays:
Assay in all cases: log2 ratio of Biotin-Ahx-Ub-VS probe labelling (fragment/DMSO); higher = less target engagement (more negative = stronger competition), active = hit call of the paper (q ≤ 0.05, log2 ratio ≤ -1)
Conditions in all cases: compound concentration: 200 uM; treatment time: 3 h
[1] = target: USP9X (UniProt Q93008)
In short: (§1)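 Labelled DUBs from HEK293T lysate were NeutrAvidin-enriched, digested with LysC and trypsin, and run by diaPASEF LC-MS/MS. Before that, each 495 µg sample in Tris/CHAPS/IGEPAL buffer with protease inhibitors was treated in triplicate with fragment at 200 µM or vehicle for 3 h, then with Biotin-Ahx-Ub-VS at 0.5 µM final for 1 h. Values are average log2 ratios of fragment over vehicle by unpaired t-test, based on global-median-normalised Spectronaut label-free quantities from proteins with ≥2 unique peptides.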

[2] = target: UniProt O00487
In short: as §1

[3] = target: UniProt O00507
In short: as §1

[4] = target: UniProt P51784
In short: as §1

[5] = target: T1, UniProt Q5T2D3
T1 sequence (whole entry): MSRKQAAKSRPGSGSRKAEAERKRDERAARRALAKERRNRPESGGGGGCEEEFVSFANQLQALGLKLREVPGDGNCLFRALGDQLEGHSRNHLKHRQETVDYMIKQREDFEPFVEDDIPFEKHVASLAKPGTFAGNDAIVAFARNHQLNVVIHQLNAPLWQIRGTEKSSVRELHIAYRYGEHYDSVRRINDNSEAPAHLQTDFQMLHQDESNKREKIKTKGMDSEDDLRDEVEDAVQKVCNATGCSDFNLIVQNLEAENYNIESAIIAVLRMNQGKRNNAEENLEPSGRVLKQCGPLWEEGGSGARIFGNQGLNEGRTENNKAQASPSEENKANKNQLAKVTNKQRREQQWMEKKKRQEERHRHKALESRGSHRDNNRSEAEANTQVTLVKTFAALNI
In short: as §1

[6] = target: T2, UniProt Q8TE49
T2 sequence (whole entry): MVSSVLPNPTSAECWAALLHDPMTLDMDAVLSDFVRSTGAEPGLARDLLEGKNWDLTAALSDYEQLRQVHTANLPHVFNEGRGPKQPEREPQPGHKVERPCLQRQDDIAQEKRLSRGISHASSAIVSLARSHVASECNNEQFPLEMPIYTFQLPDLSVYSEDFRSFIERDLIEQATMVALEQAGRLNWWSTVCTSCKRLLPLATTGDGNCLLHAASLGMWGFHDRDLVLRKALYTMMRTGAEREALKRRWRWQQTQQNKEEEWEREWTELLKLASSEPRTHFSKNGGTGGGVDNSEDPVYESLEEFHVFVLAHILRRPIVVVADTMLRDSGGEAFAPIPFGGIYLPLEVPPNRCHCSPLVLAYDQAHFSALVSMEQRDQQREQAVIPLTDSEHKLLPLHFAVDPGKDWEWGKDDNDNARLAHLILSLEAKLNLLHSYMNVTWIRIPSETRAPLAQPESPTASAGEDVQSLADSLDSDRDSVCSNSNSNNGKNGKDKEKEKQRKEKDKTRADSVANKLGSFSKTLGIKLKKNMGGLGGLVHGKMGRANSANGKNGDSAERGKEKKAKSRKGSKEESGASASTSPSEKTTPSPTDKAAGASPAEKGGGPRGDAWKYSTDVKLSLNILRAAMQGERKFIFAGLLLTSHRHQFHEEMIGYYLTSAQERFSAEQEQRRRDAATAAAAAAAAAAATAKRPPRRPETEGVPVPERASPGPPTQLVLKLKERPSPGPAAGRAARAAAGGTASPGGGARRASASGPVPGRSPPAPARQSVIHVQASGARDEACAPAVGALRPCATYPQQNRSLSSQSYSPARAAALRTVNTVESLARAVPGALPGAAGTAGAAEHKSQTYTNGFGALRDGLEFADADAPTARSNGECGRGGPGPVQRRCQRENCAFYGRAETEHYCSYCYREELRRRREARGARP
In short: as §1

[7] = target: T3, UniProt Q9P2H5
T3 sequence (whole entry): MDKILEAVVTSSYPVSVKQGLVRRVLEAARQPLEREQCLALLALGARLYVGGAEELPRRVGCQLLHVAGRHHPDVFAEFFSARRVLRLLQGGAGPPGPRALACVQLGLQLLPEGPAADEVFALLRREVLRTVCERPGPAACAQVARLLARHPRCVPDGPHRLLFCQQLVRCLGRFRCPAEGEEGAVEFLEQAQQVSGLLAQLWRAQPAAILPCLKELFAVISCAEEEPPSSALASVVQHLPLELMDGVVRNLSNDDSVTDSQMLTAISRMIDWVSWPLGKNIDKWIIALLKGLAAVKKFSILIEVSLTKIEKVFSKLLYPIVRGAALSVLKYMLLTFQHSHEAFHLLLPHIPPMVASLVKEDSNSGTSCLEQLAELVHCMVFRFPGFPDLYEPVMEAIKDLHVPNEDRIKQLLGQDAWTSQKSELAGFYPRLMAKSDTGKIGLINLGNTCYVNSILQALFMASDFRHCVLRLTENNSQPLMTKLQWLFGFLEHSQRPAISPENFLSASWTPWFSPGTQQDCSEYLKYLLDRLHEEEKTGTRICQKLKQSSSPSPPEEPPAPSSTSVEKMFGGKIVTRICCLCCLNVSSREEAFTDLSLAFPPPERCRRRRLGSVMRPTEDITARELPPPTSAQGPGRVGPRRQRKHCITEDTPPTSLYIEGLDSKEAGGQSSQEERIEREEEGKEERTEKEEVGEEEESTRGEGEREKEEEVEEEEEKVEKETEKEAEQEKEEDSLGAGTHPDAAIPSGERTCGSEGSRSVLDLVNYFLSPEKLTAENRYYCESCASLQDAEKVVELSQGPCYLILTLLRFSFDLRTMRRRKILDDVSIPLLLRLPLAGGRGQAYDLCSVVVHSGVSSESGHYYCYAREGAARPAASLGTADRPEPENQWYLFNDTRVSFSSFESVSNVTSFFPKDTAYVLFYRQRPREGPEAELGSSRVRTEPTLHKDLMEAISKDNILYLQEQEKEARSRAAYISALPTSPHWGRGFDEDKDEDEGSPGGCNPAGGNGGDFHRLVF
In short: as §1

[8] = target: T4, UniProt Q9UGI0
T4 sequence (whole entry): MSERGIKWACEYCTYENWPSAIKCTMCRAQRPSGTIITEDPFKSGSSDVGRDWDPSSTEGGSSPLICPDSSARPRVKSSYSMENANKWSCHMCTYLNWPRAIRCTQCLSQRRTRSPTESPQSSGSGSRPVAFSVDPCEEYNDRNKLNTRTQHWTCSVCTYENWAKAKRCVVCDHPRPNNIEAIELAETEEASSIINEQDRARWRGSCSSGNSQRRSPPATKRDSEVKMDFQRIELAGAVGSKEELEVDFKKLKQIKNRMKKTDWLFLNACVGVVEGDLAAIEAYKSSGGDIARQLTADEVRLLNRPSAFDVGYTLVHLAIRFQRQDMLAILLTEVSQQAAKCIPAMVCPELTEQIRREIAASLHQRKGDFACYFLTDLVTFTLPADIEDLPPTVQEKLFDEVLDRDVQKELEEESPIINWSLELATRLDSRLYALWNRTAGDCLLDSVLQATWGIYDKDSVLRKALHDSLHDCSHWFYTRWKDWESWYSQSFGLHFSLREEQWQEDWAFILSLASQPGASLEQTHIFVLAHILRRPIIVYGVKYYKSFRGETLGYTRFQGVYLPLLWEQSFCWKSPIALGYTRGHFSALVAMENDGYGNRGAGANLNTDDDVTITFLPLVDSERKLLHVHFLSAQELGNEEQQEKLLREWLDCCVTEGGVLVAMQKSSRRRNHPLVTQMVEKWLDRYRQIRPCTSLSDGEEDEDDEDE
In short: as §1

[9] = target: T5, YOD1 (UniProt Q5VVQ6)
T5 sequence (whole entry): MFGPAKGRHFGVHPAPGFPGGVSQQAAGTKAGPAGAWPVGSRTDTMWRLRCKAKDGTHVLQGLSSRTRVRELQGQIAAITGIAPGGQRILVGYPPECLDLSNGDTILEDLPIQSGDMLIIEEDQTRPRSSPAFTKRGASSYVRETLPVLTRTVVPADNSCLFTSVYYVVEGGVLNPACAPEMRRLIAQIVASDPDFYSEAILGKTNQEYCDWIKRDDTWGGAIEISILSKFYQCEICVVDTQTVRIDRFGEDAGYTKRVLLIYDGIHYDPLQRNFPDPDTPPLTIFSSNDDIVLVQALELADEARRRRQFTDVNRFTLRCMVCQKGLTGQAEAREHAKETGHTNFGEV
In short: as §1

Measured: log2 ratio of Biotin-Ahx-Ub-VS probe labelling

Chain of USP9X (Q93008 whole entry, the tested form may be a part): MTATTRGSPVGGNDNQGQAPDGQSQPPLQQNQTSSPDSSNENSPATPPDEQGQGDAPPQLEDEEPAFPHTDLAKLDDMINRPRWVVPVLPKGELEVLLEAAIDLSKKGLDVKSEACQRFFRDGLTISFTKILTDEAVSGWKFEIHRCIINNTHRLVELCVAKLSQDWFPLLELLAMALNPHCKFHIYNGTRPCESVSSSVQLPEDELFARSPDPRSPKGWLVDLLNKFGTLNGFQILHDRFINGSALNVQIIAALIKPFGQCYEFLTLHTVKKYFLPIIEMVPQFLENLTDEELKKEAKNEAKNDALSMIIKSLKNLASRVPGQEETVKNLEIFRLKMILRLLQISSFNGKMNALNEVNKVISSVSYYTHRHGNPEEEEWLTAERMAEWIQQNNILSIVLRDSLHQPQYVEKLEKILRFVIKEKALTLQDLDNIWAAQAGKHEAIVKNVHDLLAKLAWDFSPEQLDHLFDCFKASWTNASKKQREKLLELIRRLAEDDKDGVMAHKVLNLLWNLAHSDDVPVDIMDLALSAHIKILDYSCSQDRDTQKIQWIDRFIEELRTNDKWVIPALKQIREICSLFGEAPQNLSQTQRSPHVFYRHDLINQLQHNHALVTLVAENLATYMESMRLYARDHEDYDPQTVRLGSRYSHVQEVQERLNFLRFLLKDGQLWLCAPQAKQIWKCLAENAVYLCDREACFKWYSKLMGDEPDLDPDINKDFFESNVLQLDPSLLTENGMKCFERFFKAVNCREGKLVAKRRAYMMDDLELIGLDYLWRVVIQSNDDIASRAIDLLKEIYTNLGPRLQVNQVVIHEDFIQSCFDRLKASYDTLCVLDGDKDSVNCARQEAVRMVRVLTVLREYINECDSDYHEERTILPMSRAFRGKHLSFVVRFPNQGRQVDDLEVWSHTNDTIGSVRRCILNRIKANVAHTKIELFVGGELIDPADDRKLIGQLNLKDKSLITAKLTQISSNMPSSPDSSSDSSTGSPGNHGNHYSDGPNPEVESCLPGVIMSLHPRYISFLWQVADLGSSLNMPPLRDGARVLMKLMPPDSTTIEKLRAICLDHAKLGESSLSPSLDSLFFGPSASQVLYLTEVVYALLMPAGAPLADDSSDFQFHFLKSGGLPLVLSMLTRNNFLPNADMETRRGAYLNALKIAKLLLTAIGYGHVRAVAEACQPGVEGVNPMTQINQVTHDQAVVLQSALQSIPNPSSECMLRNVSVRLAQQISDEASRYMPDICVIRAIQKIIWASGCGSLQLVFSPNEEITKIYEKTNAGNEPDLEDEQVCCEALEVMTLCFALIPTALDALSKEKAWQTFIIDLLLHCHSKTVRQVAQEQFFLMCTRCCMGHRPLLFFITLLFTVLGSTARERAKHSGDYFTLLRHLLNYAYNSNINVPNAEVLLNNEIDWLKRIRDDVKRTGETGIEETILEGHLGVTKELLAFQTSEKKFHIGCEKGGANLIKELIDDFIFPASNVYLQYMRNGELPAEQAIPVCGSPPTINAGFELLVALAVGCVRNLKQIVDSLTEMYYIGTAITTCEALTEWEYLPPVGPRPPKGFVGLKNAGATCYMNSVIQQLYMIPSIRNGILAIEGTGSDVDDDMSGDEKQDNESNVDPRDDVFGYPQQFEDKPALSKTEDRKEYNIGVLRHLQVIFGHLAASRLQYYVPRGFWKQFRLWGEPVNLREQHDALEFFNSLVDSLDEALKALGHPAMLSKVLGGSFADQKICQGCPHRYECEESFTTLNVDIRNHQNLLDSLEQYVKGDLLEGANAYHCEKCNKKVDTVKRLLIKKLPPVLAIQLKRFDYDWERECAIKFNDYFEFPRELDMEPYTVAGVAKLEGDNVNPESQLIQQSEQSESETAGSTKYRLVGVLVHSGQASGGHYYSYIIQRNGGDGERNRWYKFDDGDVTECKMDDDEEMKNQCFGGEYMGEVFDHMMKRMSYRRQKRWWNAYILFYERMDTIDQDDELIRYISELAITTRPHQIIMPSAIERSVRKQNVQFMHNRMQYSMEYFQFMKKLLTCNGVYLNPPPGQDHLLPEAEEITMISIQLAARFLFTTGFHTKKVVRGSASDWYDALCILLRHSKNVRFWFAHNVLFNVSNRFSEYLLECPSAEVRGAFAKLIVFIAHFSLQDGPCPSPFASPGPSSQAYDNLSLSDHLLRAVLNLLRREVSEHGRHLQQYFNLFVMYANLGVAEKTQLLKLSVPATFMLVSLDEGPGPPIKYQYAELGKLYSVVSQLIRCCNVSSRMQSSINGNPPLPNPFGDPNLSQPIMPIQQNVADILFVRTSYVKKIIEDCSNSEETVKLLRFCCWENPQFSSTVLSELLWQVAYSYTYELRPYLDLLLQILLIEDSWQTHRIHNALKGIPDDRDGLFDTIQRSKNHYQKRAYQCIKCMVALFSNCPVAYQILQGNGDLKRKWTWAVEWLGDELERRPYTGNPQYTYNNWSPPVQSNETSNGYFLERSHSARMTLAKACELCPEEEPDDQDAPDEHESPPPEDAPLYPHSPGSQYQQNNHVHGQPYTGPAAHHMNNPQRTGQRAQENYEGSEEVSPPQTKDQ
Chain of UniProt P51784 (P51784 whole entry): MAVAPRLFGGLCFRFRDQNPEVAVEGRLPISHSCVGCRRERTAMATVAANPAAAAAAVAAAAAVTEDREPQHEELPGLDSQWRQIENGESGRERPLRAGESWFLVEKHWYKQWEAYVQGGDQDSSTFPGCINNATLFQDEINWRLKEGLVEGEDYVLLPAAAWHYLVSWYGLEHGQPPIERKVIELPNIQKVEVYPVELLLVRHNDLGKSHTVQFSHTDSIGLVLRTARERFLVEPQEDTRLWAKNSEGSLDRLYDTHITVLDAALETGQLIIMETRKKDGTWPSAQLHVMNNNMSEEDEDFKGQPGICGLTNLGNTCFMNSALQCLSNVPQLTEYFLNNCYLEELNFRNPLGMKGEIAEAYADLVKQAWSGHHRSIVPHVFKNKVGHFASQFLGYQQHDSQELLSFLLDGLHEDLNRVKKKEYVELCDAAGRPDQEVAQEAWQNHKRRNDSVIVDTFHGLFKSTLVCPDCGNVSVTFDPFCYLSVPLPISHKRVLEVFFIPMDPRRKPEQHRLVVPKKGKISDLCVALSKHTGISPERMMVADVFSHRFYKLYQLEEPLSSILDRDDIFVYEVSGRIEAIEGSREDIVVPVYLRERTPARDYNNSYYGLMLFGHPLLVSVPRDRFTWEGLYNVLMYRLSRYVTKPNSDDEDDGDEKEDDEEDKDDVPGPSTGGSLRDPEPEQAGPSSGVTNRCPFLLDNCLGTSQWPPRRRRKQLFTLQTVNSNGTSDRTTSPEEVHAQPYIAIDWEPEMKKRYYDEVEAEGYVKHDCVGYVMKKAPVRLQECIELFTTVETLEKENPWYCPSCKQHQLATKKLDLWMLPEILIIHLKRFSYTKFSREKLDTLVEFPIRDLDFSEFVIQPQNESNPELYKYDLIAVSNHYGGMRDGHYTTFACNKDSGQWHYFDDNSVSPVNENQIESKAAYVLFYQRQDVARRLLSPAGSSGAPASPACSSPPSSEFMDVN
Chain of UniProt O00487 (O00487 whole entry): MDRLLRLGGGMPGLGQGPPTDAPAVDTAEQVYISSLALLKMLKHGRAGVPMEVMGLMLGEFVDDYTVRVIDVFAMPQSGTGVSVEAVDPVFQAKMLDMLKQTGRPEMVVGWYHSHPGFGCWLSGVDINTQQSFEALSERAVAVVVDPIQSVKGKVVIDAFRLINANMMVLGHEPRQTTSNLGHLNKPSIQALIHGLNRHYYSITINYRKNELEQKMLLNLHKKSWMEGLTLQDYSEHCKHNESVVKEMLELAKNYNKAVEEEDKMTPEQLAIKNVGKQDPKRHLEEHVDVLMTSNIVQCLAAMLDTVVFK

Cl.O=C(CCl)N1CC(c2ccc(Br)cn2)C1
inactive: [1] -0.297 | [2] -0.285 | [3] -0.573 | [4] -0.0636 | [5] -0.282 | [6] -0.974 | [7] -0.175 | [8] -0.897 | [9] -0.229
